# A selection: hits, their analogues and other compounds. The true share with any hit is near 18%.
# DT40 TDP1 no CPT: qHTS for Inhibitors of human tyrosyl-DNA phosphodiesterase 1 (TDP1): qHTS in cells in absence of CPT. DT40 Tdp1-/- hTDP1 cells, no CPT, ATP luminescence, 48 h. Potency, µM (doses to about 46.2 µM), inactives show at the top dose activity change, negative = growth inhibition, actives largely listed as inhibitors. actives 15% (n = 420,000). AID 686978, 2013; note: potency is the fitted concentration of half-maximal effect; % is set by controls: 0 for no effect and ±100 for the full control effect; nearly all actives have a fitted effect of over 55% in size
#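 Luminescent ATP content (CellTiter-Glo) served as the growth readout. Knockout chicken DT40 cells expressing human TDP1 were exposed to compounds without camptothecin for a minimum 48 hr at 37 °C.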
# TGFb SMAD3 inh: inhibitors of TGF-b signaling | Potency, µM (doses to about 46.1 µM), for inactives: at the highest dose activity, negative = inhibition, actives largely listed as inhibitors | actives 1.2% (n = 410,000) | HepG2 CAGA-GFP TGF-b/SMAD3 reporter, GFP fluorescence, 18 h; TGF-beta stimulated, 500 pg/mL final; note: potency is the fitted concentration of half-maximal effect; % is set by controls: 0 for no effect and ±100 for the full control effect; nearly all actives have a fitted effect of over 65% in size
#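 First, reporter cells (HEPG2 CAGA-GFP) rested 2 h at 37 degrees C. Next, compounds were pinned in and TGF-beta added to 500 pg/mL final. After 18 h, GFP was imaged per cell and summed per well.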
# TDP1 block: TDP1 (human) enzyme inhibition | AID 485290 | Q9NUW8 | Potency, µM (highest dose often 130 µM), inactives show top-dose activity change, negative = inhibition, hits mostly inhibitors | actives 0.28% (n = 350,000) | recombinant TDP1, AlphaScreen DNA substrate cleavage; note: potency is the fitted concentration of half-maximal effect; % is set by controls: 0 for no effect and ±100 for the full control effect; nearly all actives have a fitted effect of over 40% in size
# Target sequence (Q9NUW8 whole entry, looked up): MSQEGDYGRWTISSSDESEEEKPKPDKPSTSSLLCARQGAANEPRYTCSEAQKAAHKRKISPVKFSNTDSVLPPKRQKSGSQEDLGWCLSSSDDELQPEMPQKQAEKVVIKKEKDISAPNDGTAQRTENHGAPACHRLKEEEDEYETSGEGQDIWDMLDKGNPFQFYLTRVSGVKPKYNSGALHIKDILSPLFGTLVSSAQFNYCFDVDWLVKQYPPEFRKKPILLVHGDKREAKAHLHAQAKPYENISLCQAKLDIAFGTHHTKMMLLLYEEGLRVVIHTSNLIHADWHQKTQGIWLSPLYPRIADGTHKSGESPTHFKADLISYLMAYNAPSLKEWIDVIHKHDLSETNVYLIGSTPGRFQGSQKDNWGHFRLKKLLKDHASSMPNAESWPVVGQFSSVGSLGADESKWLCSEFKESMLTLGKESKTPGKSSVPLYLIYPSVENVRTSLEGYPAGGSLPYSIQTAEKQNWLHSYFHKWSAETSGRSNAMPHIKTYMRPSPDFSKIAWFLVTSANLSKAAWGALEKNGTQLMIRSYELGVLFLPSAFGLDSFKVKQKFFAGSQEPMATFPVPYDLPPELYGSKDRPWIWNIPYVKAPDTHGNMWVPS
#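 Compounds were preincubated with Tdp1 (1 nM final) for 15 min at room temperature before substrate (15 nM final) started a 5 min reaction; beads (10 ug/ml final) were then added for 10 min before AlphaScreen detection.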
# HepG2 viability: counter-screen for TGF-b inhibitors: cytotoxicity in HepG2 cells | HepG2 CAGA-GFP viability, ATP luminescence, 18 h | Potency, µM (titrated, usually from 46.1 µM), for the others: at the highest dose activity change, negative = cytotoxicity, hits mostly cytotoxic | actives 0.76% (n = 410,000) | AID 588856; note: potency is the fitted concentration of half-maximal effect
#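 HepG2 CAGA-GFP cells (1000/well, DMEM with 1% FBS) received compound, then TGF-beta at 500 pg/mL final, and were incubated 18 hours at 37 degrees C. Viability was read by CellTiter-Glo luminescence. Media-only wells were set as complete cell-killing and DMSO as no toxicity.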
# DT40 TDP1 CPT: growth inhibition of DT40 Tdp1-/-;hTDP1 cells with camptothecin (screen for TDP1 inhibitors). chicken DT40 Tdp1-/-;hTDP1 cells + 20 nM CPT, ATP luminescence, 48 h. Potency, µM (highest dose often 46.2 µM), for the others: at the highest dose activity change, negative = growth inhibition, hits mostly inhibitors. actives 12% (n = 420,000). AID 686979; note: potency is the fitted concentration of half-maximal effect; % is set by controls: 0 for no effect and ±100 for the full control effect; nearly all actives have a fitted effect of over 55% in size
#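 Chicken DT40 Tdp1-/- cells complemented with human TDP1, 400 cells/well, exposed to compounds plus 20 nM camptothecin for at least 48 h at 37 C; viability read as ATP content by CellTiter-Glo luminescence.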
# IL1B secr inh: blocks inflammasome-driven IL-1 beta release; THP-1 LPS/ATP IL-1B secretion, AlphaLISA, 16 h; active compounds read low; activity change, % at 57.5 µM; actives 4.7% (n = 360,000); in the data active = activity change below about -50%; inconclusive = mostly about -30% to -49%; note: % is set by controls: 0 for no effect and ±100 for the full control effect
#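 Secreted IL-1B measured by AlphaLISA bead assay after 16 h compound exposure of THP-1 cells; compounds (final up to 57.5 uM) added 1 h before LPS (250 ng/mL) and ATP (1.25 mM) stimulation; lower signal means less secretion.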
# * hit, by the source's call; ? = inconclusive; nt = not tested or not shown. Unless noted, calls come from the whole dose curve; as a rule, active = well fitted curve in the direction sought with a large enough effect; inconclusive = small, poorly fitted or top-dose-only effect, or another doubt; inactive = no such curve, though single readings can be large; an effect the other way counts as inactive or inconclusive.
SMILES,DT40 TDP1 no CPT,TGFb SMAD3 inh,TDP1 block,HepG2 viability,DT40 TDP1 CPT,IL1B secr inh
CCn1cc(CNC(=O)c2cc(Cl)ccc2OC)c(C)n1,?,3%,3%,11%,1%,-2
CC(=O)Nc1cccc(Oc2nc(NC(C)C)nc3cc(-c4ccccc4)sc23)c1,?,?,nt,-42%,?,-63*
Cc1c(C(=O)OC2CCCCCC2)[nH]c2c1C(=O)CC(c1ccc(Cl)cc1)C2 (configuration not stated),-20%,6%,-2%,5%,1%,nt
CCOC(=O)c1ccc(NC(=O)CNC(=O)c2ccccc2)cc1,4%,18%,7%,-5%,8%,-7
O=C1NCCC/C1=N\Nc1ccc(Br)cc1,-13%,5%,1%,6%,-1%,-16
CCOC(=O)c1[nH]c(C)c(C(=O)OCC(=O)N(Cc2ccccc2)C(C)C)c1C,15µM*,6%,6%,-21%,?,?
COc1ccccc1OCC(=O)Nc1cccc(N(C)S(C)(=O)=O)c1,-18%,19%,5%,-2%,0%,-9
CCOc1ccc(CN2CCCC(CO)(Cc3ccc(F)cc3)C2)cc1 (configuration not stated),?,-6%,3%,-15%,-26%,?
O=C(c1ccccc1[N+](=O)[O-])N(CCc1ccccc1)Cc1ccccc1,12µM*,?,3%,-21%,16µM*,-2
CN(c1nc2c(c(=O)n(C)c(=O)n2C)n1CC(=O)c1ccccc1)C1CCCCC1,23µM*,-2%,6%,-16%,?,-1
Cc1cc(C)n2nc(SCC(=O)Nc3ccccc3C)nc2n1,-6%,1%,8%,9%,-6%,-11
COc1ccc(C(=O)NC2CCCc3c2cnn3-c2cc(F)cc(F)c2)c(OC)c1OC (configuration not stated),15µM*,-9%,2%,-11%,16µM*,-7
C=CCNCCCOc1ccc(C(C)(C)c2ccccc2)cc1,?,-20%,3%,-68%,?,-89*
Cc1cc(=O)oc2ccc(OCc3ccccc3)cc12,?,-17%,nt,-32%,?,29
CC(C)c1ccc(N(CC(=O)NC(C)(C)C)C(=O)CCC(=O)Nc2nccs2)cc1,?,?,nt,-29%,-23%,4
Nc1nn(-c2ccccc2)nc1C(=O)OCc1c(F)cccc1Cl,1%,-7%,-7%,-16%,0%,nt
O=C(c1cnn2c(C(F)F)cc(C3CC3)nc12)N1CCCC1,-24%,14%,2%,-3%,-17%,21
O=C1CC(N2CCC(c3nc4ccccc4[nH]3)CC2)C(=O)N1c1ccccc1F (configuration not stated),?,6%,3%,6%,26µM*,-4
O=S(=O)(c1ccccc1)c1nc(-c2cccc(Cl)c2)oc1NCc1ccccc1,26µM*,-3%,nt,-3%,?,nt
Cc1cccc(C(=O)Nc2ccc(C(=O)/C=C/c3ccncc3)cc2)c1,?,11µM*,nt,-52%,?,6
